Screening results (PubChem BioAssay)
An excerpt weighted towards active compounds, which were near 11% of everything screened.
Autophagy HCS: alters autophagy in cells; actives 0.98% (n = 190,000); MEF GFP-LC3 puncta imaging; test concentration mostly 10 µM; calls only at 10 µM (by protocol);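 active means percentage of spot-positive cells more than 3 SD above its plate mean, without a fluorescence outlier flag or 80% toxicity; inconclusive means no clear call, values can overlap the other calls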;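 further: spot-positive cell cutoff set from DMSO-treated cells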
Lmaj promast: inhibitors of Leishmania major promastigote growth | Leishmania major promastigotes, resazurin fluorescence viability | inhibition, % at 10 µM | actives 9% (n = 200,000) | AID 1063; in the data active means inhibition above about 50%;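 further: promastigotes grown with compound for 44 hours at 28 °C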
INS promoter inh: TRM-6 insulin promoter activity inhibition; TRM-6 cells (human fetal islet line), insulin promoter-eGFP reporter, imaging; reporter expression induced with tamoxifen; inhibition, % at 2 µM; actives 0.9% (n = 130,000); AID 1273;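 active means inhibition above the mean plus 3 SD, with well images judged a real hit on visual review, cut at about 60% in these data, passing the limit was not always enough; inconclusive means inhibition over the cutoff but images rejected on review; inactive means inhibition not above the cutoff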
Insulin prom up: MIN6 insulin promoter up-regulation; MIN6 insulin promoter-GFP reporter, high-content imaging; active compounds read high; z-score at 5 µM; actives 0.3% (n = 190,000); AID 1625;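 active means z-score above 3 at 5 µM with at least 500 cells counted in the well; inconclusive means wells under 500 cells, flagged as cytotoxic or low count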
WT yeast gro inh: growth inhibition of WT yeast, mitochondrial fusion screen. inhibition, % at 10 µM. mitochondrial fusion phenotypic screen, WT strain. actives 2.1% (n = 190,000). AID 1362; in the data active means inhibition above about 58%; tested in S. cerevisiae
* marks the source's active call; other numbers are inactive results; i = inactive; u = inconclusive; x = no result given; + = active, no number.

SMILES	Autophagy HCS	Lmaj promast	INS promoter inh	Insulin prom up	WT yeast gro inh
O=C1NC(c2ccccc2)=C(c2nc3ccccc3s2)C(c2ccc(F)cc2)N1 (centres undefined)	i	51*	8	0.93	39
CNC(=O)c1nn(-c2ccccc2)ccc1=O	i	-8	23	-0.93	9
O=C(NC(NC(=S)Nc1c(Cl)cc(Cl)cc1Cl)C(Cl)(Cl)Cl)OCc1ccccc1 (centres undefined)	i	33	-26	0.13	7
O=c1oc2ccc(Br)cc2cc1-c1nc2ccccc2o1	i	1	x	0.15	-1
CCCCOc1ccc(CNC(=S)N/N=C/c2ccc(OC)c(OC)c2)cc1	i	30	-18	-0.45	45
CCCC(=O)NC(=S)N1CCN(c2ccc([N+](=O)[O-])cc2)CC1	i	70*	-6	0.03	7
CC[n+]1c(C)cc(C)n1-c1ccccc1	i	-8	-38	x	-8
O=C(COC(=O)CNC(=O)c1ccccc1)Nc1ccc(Cl)cc1C(F)(F)F	i	-5	-47	u	5
COc1cccc(CN2CCC(C(=O)N3CCN(c4ccccc4F)CC3)CC2)c1	i	89*	50	0.13	-6
CCCC(=O)OCCNc1cc(SCCC(=O)OC)c2nonc2c1[N+](=O)[O-]	i	16	33	0.6	5
Cc1sc(NC(=O)c2ccco2)c(CN2CCC(C)CC2)c1C	i	4	33	0.37	6
CC(C)c1nc2ccc(Br)cn2c1NC1CCCC1	i	40	x	-0.46	-1
CCNc1nc(NC(C)(C)C)nc(N2CCCC2)n1	i	80*	44	x	60*
COC(=O)N/N=C/c1ccc(-c2cc(Cl)ccc2Cl)o1	i	-2	x	0.03	12
COc1ccc(C(=O)NC(=S)Nc2cc(C)ccn2)cc1[N+](=O)[O-]	i	62*	25	-0.07	3
CC(=O)N/C(=C\c1ccc(Br)s1)C(=O)O	i	-4	45	-0.38	-1
CCOc1ccc(C(=O)CC(=O)C(=O)NCCc2ccc(OC)c(OC)c2)cc1	i	60*	41	0.08	9
CN(C)c1ccc(S(=O)(=O)c2ccc(Cl)cc2)cc1	i	-1	74*	0.3	37
O=C1NC(c2ccccc2)(C(F)(F)F)C(=O)N1Cc1cccnc1 (centres undefined)	i	-3	19	x	-10
CC1(C)C=C(c2ccc(C=O)s2)CC(C)(C)N1C=O	i	-2	17	0.14	-4
CC(C)C(=O)Nc1cc(C(F)(F)F)ccc1N1CCOCC1	i	-5	19	-0.31	-17
Cc1nc2ccccn2c1C(=O)/C=C/c1ccc(F)cc1	i	86*	x	2.4	12
Cc1ccc(CNCc2cccnc2)cc1	i	93*	-7	-0.13	-20
O=c1c2cc(F)ccc2[nH]c(=S)n1CCCN1CCOCC1	i	-7	-29	-0.63	-14
CN(c1ccccc1)S(=O)(=O)c1cccc(NC(=O)COC(=O)C2CCCCC2)c1	x	x	x	0.46	x
SMILES	Autophagy HCS	Lmaj promast	INS promoter inh	Insulin prom up	WT yeast gro inh
C/C(CCc1ccc2c(c1)OCO2)=N\N=C1\NC(=O)CC(C(=O)Nc2ccccc2F)S1 (centres undefined)	i	-2	50	0.19	5
COc1ccc(NS(=O)(=O)c2ccc(S(=O)(=O)N3CCCC3)cc2)cc1	i	52*	-31	x	1
Cc1oc(-c2ccccc2)cc1C(=O)Nc1ccccc1	i	0	7	1.2	0
CCOc1ccc(-n2c(=O)[nH]cc(C(=O)Nc3ccc(OC)c(OC)c3)c2=O)cc1	i	-6	31	0.6	3
CCOc1ccc(-n2ccnc2SCC(=O)Nc2cc(C)on2)cc1	i	-4	x	-0.92	-21
CC(=O)/C(C#N)=C1\NC(=O)C(Cc2ccccc2Cl)S1 (centres undefined)	i	2	33	x	76*
C[N+]1([O-])[C@@H]2Cc3cc4c(cc3[C@@H]1Cc1cc3c(cc12)OCO3)OCO4 (some centres undefined)	x	x	x	-0.72	x
Oc1c(Br)cc(Br)cc1CNc1ccc(F)cc1	i	-15	-38	0.29	83*
CC(C)(C)NC(=O)CSc1nc2ccc(NC(=O)CSc3nnnn3Cc3ccccc3)cc2s1	i	11	19	-1.6	44
COc1cccc(NC(=S)N(CCCN2CCC(C)CC2)Cc2cccs2)c1	i	68*	x	-0.25	4
C=CCSc1nnc(-c2cc3c(s2)-c2ccccc2CC3)o1	i	-4	27	-0.44	66*
Cn1c(=O)c(=O)n(C)c2cc(S(=O)(=O)Nc3ccc(OC(F)(F)F)cc3)ccc21	i	99*	-50	x	4
NS(=O)(=O)c1cccc2cccnc12	i	-5	-55	5.5*	-23
CN(C)c1ccc(-c2nc3n(n2)C(c2cccnc2)C2=C(CC(C)(C)CC2=O)N3)cc1 (centres undefined)	i	92*	36	-1.2	46
O=C(COC(=O)CNC(=O)c1ccc(-c2ccccc2)cc1)NCc1ccco1	i	-7	x	0.04	2
Nc1ccc(C(=O)OCC(=O)Nc2ccc3c(c2)OCO3)cc1[N+](=O)[O-]	i	69*	48	-0.06	-2
CC(C)c1ccc(NC(=O)NC2CC3CCC(C2)N3Cc2cccs2)cc1 (centres undefined)	i	73*	x	-0.13	3
O=C(c1ccc(S(=O)(=O)Cc2ccccc2F)c([N+](=O)[O-])c1)N1CCCCCC1	i	15	-8	0.35	-11
Brc1ccccc1-c1nnc(CSc2nncn2-c2ccccc2)o1	i	98*	x	x	-5
O=C(Nc1ccccc1N1CCOCC1)C1CCN(S(=O)(=O)c2cccc(C(F)(F)F)c2)CC1	i	66*	11	-0.78	-3
O=C(N/C(=C/C=C/c1ccccc1)C(=O)N1CCOCC1)c1ccccc1Br	i	11	-31	0.51	-1
Cc1ccc2nc(C)c(C(=O)NN=C3CCCCCC3)n2c1	i	-6	x	-0.32	5
CC1CCCN(CC(O)COC(c2ccccc2)c2ccccc2)C1 (centres undefined)	i	99*	-56	-0.49	8
O=C(CCNc1ccc(F)cc1)c1ccco1	i	97*	-54	0.83	-4
CCc1cccc(CC)c1NC(=S)NCCc1c(C)[nH]c2ccccc12	i	38	12	-0.87	68*
SMILES	Autophagy HCS	Lmaj promast	INS promoter inh	Insulin prom up	WT yeast gro inh
Cc1cc(C(=O)NCCCn2ccnc2)sc1-c1ccccc1	i	99*	i	-0.03	14
COc1ccc(/C=N/N2CCN(C3c4ccccc4-c4ccccc43)CC2)cc1O	i	67*	-26	-0.13	7
CCOc1cc(/C=C(\C#N)C(=O)NCC2CCCO2)ccc1O (centres undefined)	i	64*	-14	-0.91	3
O=C(O)CCNC(=S)Nc1cccc(F)c1	x	x	x	-0.28	x
CCOC(=O)C1CCCN(Cc2cccc(Cl)c2)C1 (centres undefined)	i	-1	-2	x	0
CCOc1ccccc1NC(=O)/C(C#N)=C/c1c(C)nn(-c2ccccc2)c1Cl	i	82*	22	-0.16	24
